Data reported in PubChem BioAssay AID2315 (National Center for Advancing Translational Sciences (NCATS), 2010).
Screen size: about 290,000 compounds; about 27,000 (9.3%) were called active. Only a selection was taken, and actives are over-represented in it overall. A number with no mark means an inactive call. Cut-off read from the data, not from the text of the source: active = inhibition mostly above about 28% (no sharp cut-off); inactive = mostly below about 43%.

assay: A qHTS for Small Molecule Inhibitors of Shiga Toxin; conditions: Vero cells, Shiga toxin protein synthesis inhibition reporter; at 38.7 µM, hits give high values; for inhibition: 0% is about no effect

SMILES	inhibition
NC(=O)c1ccc(Nc2ccc3nonc3c2[N+](=O)[O-])cc1	-16.8%
Cc1cccc(NC(=O)CCN2CC(C)CC(C)C2)c1 (configuration not stated)	-6.03%
CCOc1cc(/C=N/NC(=O)c2cc(-c3ccccc3)nc3ccccc23)ccc1O	46.8% (active)
CCCc1cc(=O)oc2cc(OCC(=O)Nc3ccc(CN4CCOCC4)cc3)c(Cl)cc12	-1.59%
O=C(CNC(=O)c1ccc(Br)o1)NCC1CCCO1 (configuration not stated)	-17.7%
COc1ccc(N2CCN(C(=O)CCc3nc(-c4ccc(C)cc4)no3)CC2)cc1	-8.71%
Cc1ccc(C(=O)Cn2cc([N+](=O)[O-])nc2C)cc1	-7.99%
Cc1nc2ccc(N3CCN(C)CC3)cc2nc1C	41.4% (active)
O=C(COC(=O)c1ccccc1)Nc1ccccc1Sc1ccccc1	-9.76%
COc1cccc(-n2cc3c(c2-c2ccccc2)c(=O)n(C)c(=O)n3C)c1	104% (active)
Cc1cccn2c(=O)c3cc(C(=O)NC4CCCCC4)sc3nc12	-2.1%
CC(=O)Nc1ccc(/C=N/NC(=O)c2cccs2)cc1	97.3% (active)
CC(=O)NN1C(=O)c2ccccc2NC1c1ccccc1 (configuration not stated)	4.01%
COc1cc(S(=O)(=O)N2CCN=C2c2ccccc2)ccc1Cl	-4.87%
COc1ccc(C2/C=C\CN(Cc3ccco3)C(C)C(=O)N2Cc2ccc(F)cc2)cc1 (configuration not stated)	-2.61%
COc1ccc(-c2nn(CCC#N)cc2C(=O)Nc2ccc(C(C)=O)cc2)cc1	25.5%
CCOC(=O)CC1(NC(=O)c2cc(COc3cncc(Cl)c3)on2)CCCCC1	-11.8%
Cc1ccc2c(C)c(C(=O)N(C)CCC3CCCCO3)oc2c1C (configuration not stated)	55.6%
O=c1c2ccccc2nnn1CSc1nnnn1-c1ccccc1	62.9%
Cc1c(CN2CC[C@@H](N3CCN(c4ccccn4)CC3)[C@H](O)C2)[nH]c2ccc(F)cc12	-5.39%
CCc1ccc(N(C(=O)c2csnn2)C(C(=O)NC2CCCCC2)c2cccnc2)cc1 (configuration not stated)	2.03%
Cc1cccc(OCC(=O)NCC(=O)N/N=C/c2ccc(N(C)C)cc2)c1	-12.5%
O=C(CNC(=O)c1cccnc1)N/N=C/c1cccnc1	-13%

SMILES	inhibition
O=C(c1ccco1)N1CCN(c2cccc(Cl)c2)CC1	24.3% (active)
COCc1cc(=O)oc2cc(NS(=O)(=O)c3ccc(C)cc3)ccc12	7.5%
CC1CCCCN1C(=O)CCS(=O)(=O)Cc1ccccc1 (configuration not stated)	24.6%
O=[N+]([O-])c1cccc(Nc2c3ccccc3nc3ccccc23)c1	-12.3%
CC(=O)N1CCCc2cc(S(=O)(=O)N3CCCC(C(=O)N4CCN(c5cccc(Cl)c5)CC4)C3)ccc21 (configuration not stated)	-12.3%
Cc1cccc(N2C(=O)c3ccc(C(=O)Nc4cccc(C(=O)O)c4)cc3C2=O)c1	19%
O=C(c1c(F)cccc1F)N1CCN(c2ncc(Br)cn2)CC1	-6.62%
O=C(NCCN1CCOCC1)c1ccc2c(c1)ncn2C1CCCC1	-8.3%
O=C(Nn1cnc2ccccc2c1=O)c1ccccc1	58.6%
CC(=O)NCCC(=O)Nc1cc(S(=O)(=O)N2CCCCC2)ccc1Oc1cccc(C)c1	-10.6%
Cc1noc(NS(=O)(=O)c2ccc(NC(=O)C34CCC(CC3)C4)cc2)c1C	0.59%
CC(C)NC(=S)NN=C1CCCCCCCCCCC1	4.86%
CCCc1nc2scc(-c3ccc(C)cc3)c2c(=O)n1N	44.2%
O=C(Nc1ccc2c(c1)OCCO2)C1CCCN(c2ncccn2)C1 (configuration not stated)	66.6% (active)
Cc1cc(C(F)(F)F)nc(SCC(=O)Nc2nccs2)n1	-9.67%
COc1ccc(C2CC(c3cccs3)=Nc3ccccc3S2)cc1OC (configuration not stated)	41.1% (active)
Cc1cccc(NC(=O)NC2(C)CCS(=O)(=O)C2)c1 (configuration not stated)	11.8%
Cc1nc(-c2ccc([N+](=O)[O-])cc2)c(-c2ccccc2)o1	-2.19%
CCc1ccccc1NC(=O)c1ccc2c(c1)CCN2S(C)(=O)=O	21.4%
CC1(C)Cc2c(sc(NC(=O)C(=O)N3CCOCC3)c2C#N)CO1	-10.6%
COc1ccc(C)cc1NC(=O)c1ccc(-c2ccc(C(C)=O)cc2)o1	-2.76%
CCOC(=O)CNc1nc(Cl)nc(Nc2ccc(OC)cc2OC)n1	26.8%
Cc1cccc(-n2c(O)c(C=NC34CN5CN(CN(C5)C3)C4)c(=O)[nH]c2=O)c1	19.9%

SMILES	inhibition
Cc1cc2cc(CNC(=O)c3ccc(S(=O)(=O)N4CCOCC4)cc3)ccc2[nH]1	-6.18%
O=C(Nc1cccc(-c2nc3ccccc3[nH]2)c1)c1ccc(C(=O)Nc2cccc(-c3nc4ccccc4[nH]3)c2)cc1	62.5% (active)
Nc1c(NCCc2ccccc2)c2ccccc2oc1=O	60.3% (active)
Cc1ccnc(NS(=O)(=O)c2ccc(NC(=O)c3oc4ccccc4c3C)cc2)n1	-19.8%
CC(C)Oc1ccc(C(CC(=O)N2CCOCC2)C(C)C)cc1 (configuration not stated)	5.33%
COc1ccccc1N(CC(=O)NC1CCCC1)C(=O)C1(C)CC(=O)N=C2C=CC(C)=CN21 (configuration not stated)	-13.3%
CCN(CC)c1ccc(C(=O)Nn2c(C)nc3ccccc3c2=O)cc1	1.76%
Cc1ccc(C)c(S(=O)(=O)Nc2cc(C)on2)c1	-4.53%
COc1ccc(-c2oc3ncnc(NCCCO)c3c2-c2ccc(OC)cc2)cc1	-19.7%
COc1cccc(NC(=O)c2nn(C34CC5CC(CC(C5)C3)C4)cc2[N+](=O)[O-])c1	28.3%
Cc1cc(N=Nc2ccc3ccccc3c2)ccc1O	107% (active)
CCOC(=O)C1C/C(=C\C(C)=O)c2cccc(C(F)(F)F)c2O1 (configuration not stated)	inactive
CCCCc1ccc(NC(=O)NCc2cccnc2)cc1	6.04%
Cc1cccnc1CC(C)NC(=O)c1cc(COc2cncc(Cl)c2)on1 (configuration not stated)	47.9% (active)
O=C(Nc1ccc(Cl)cc1)c1ccsn1	71.9% (active)
C/C(=N\NC(N)=S)c1ccncc1	-3.77%
Cn1c(SCc2ccc(F)cc2)nnc1-c1ccncc1	3.38%
CCCOC(=O)c1cc2ccccc2oc1=O	18.4%
COc1ccccc1CN1CCN(C(c2ccccc2)c2ccccc2)CC1	-13%
Cc1ccc(S(=O)(=O)c2nc(-c3cccs3)oc2NCc2cccnc2)cc1	-2.32%
O=C(N/N=C/c1ccc2c(c1)OCO2)C(=O)N1CCCC1	76.5% (active)
O=C(CCn1c(=S)[nH]c2cc3c(cc2c1=O)OCO3)NCc1ccc(Cl)cc1	1.66%
CC(C)(C)NC(=O)C(c1ccc(Cl)cc1)N(CCO)C(=O)c1snc(C(N)=O)c1N (configuration not stated)	-5.05%

SMILES	inhibition
CCOc1cc(C(=S)N2CCOCC2)ccc1O	-8.19%
O=C(O)C1CC=CCC1C(=O)NCCc1ccccc1 (configuration not stated)	5.17%
N#CC(C#N)=CN=c1ccn(Cc2ccc(Cl)cc2Cl)cc1	1.18%
CC(C)Cn1cnc2c1c(=O)n(CC(=O)NN)c(=O)n2Cc1ccccc1	-7.02%
CCC(Oc1ccccc1C)C(=O)Nc1ccc(S(=O)(=O)Nc2cc(C)on2)cc1 (configuration not stated)	-4.41%
COc1ccccc1CNC(=O)C1CCN(S(=O)(=O)c2ccc3c(c2)CC(C)N3C(=O)C2CC2)CC1 (configuration not stated)	-10.2%
CC(=O)Nc1ccc(NC(=S)NC(=O)/C=C/c2ccccc2)cc1	5.78%
CC(=O)N1CCN(CC(c2ccccc2)c2ccccc2)CC1	-3.73%
CCOc1ccc(S(=O)(=O)N2CCC(c3ccccc3)CC2)cc1C(=O)O	-1.98%
O=C(NCc1ccc(Cl)cc1)C1CCN(S(=O)(=O)c2cccs2)CC1	4.43%
CN(C)CCCNC(=S)N1CCN(c2nc(-c3ccccc3)cs2)CC1	23.7%
CCOc1ccc(NC(=O)NNC(=O)c2ccc(Cl)cc2Cl)cc1	13.5%
Cc1ccccc1N1CCN(CC(=O)NCc2ccc(Cl)cc2)CC1	-5.06%
COc1cccc(Oc2ccc(N)cc2)c1	33.2% (active)
CS(=O)(=O)N(CC(=O)Nc1ccc(F)cc1)C1CCCCC1	18.9%
COc1ccc(Cl)cc1C(=O)NCc1cn(C)nc1C	-46.7%
O=CN1CCN(C(=O)c2ccc3c(c2)OCO3)CC1	2.8%
CCOCCCn1c(SCC(=O)Nc2cc(OC)ccc2OC)nc2ccccc2c1=O	-1.05%
COC(=O)c1ccc(-n2cnc3ccccc32)nc1	159% (active)
Cc1cc(/C=C2/SC(=O)N(CC(=O)N3CCCC3)C2=O)c(C)n1C	-6.33%
O=C(Nc1ccccc1)c1ccc2c(c1)OCCCO2	58.6% (active)
CC(C)(C)c1ccc(NC(=O)NCc2ccco2)cc1	74.2% (active)
COc1cccc2c(N/N=C/c3ccco3)cc(C)nc12	63.5%
